21 compounds from PubChem BioAssay (NCI) can be followed below.

The panel holds about 79,000 compounds, 15% with a hit somewhere; the sample as a whole holds those more often. Values without a mark were called inactive. Active and inactive are the calls of the source. Cut-off read from the data, not from the text of the source: active = growth inhibition above about 70%; inactive = the rest.

Assay [1] in a line: NCI Yeast Anticancer Drug Screen. Data for the rad50 strain (AID 155).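 Note: 0% = growth of vehicle-only cultures of the same strain.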 The settings on record: S. cerevisiae rad50 strain growth inhibition; at 50.0 µM; hits give high values. Put shortly: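 Vehicle-treated cultures provide the reference for the growth inhibition reported for compound-exposed, repair-deficient yeast.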
Assay [2] in a line: NCI Yeast Anticancer Drug Screen. Data for the mec2-1 strain (AID 157). Conditions: S. cerevisiae mec2-1 strain, at 50.0 µM, hits give high values. Put shortly: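 mec2-1 yeast strain, carrying an alteration in DNA damage repair or cell cycle control, was exposed to compounds; growth inhibition was measured relative to vehicle-treated controls.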
Assay [3] is described as follows: NCI Yeast Anticancer Drug Screen. Data for the sgs1 mgt1 strain (AID 161).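 Note: 0% = growth of cultures given vehicle only.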 Conditions: S. cerevisiae sgs1 mgt1 strain, at 50.0 µM, hits give high values. In outline:
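Percent growth inhibition was derived by comparing compound-exposed mutant yeast with vehicle-exposed cultures. The strain carries alterations in DNA damage repair.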

A short description of assay [4]: NCI Yeast Anticancer Drug Screen. Data for the cln2 rad14 strain (AID 165).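 Note: 0% = growth equal to vehicle treated cultures.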 The settings on record: S. cerevisiae cln2 rad14 strain, at 50.0 µM, hits give high values. Put shortly: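 Yeast carrying cln2 and rad14 alterations (cell cycle control and DNA damage repair) were exposed to compounds. Growth inhibition was measured against vehicle-treated controls.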
Assay [5] is described as follows: NCI Yeast Anticancer Drug Screen. Data for the bub3 strain (AID 167). Conditions: S. cerevisiae bub3 mutant strain, at 50.0 µM, hits give high values. In outline:
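Mutant yeast screening strain plus compound; vehicle-treated cultures serve as the 0% inhibition reference.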

Assay [6] is described as follows: NCI Yeast Anticancer Drug Screen. Data for the mlh1 rad18 strain (AID 175). Conditions: S. cerevisiae mlh1 rad18 strain growth inhibition; at 50.0 µM; hits give high values. Put shortly:
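Growth inhibition of the yeast strain was measured after compound exposure and expressed relative to vehicle-treated controls. The strain carries defined defects in DNA damage repair.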

Consider `Nc1ccccc1OCCOCCOc1ccccc1N`, for which the growth inhibition was -31.9% in assay [1]; -2.65% in assay [2]; -8.45% in assay [3]; 45.4% in assay [4]; 14.9% in assay [5]; -10.5% in assay [6].

Regarding `CC1CCCN(P(c2ccccc2)N2CCCC(C)C2)C1` (stereo unspecified), the growth inhibition in assay [1] was 25%; in assay [2], 4.6%; in assay [3] it was 16.4%; in assay [4], 15.4%; in assay [5], 26%; in assay [6], 13%.

`O=C(Cc1ccccc1)N(Cc1ccccc1)Cc1ccccc1`: the growth inhibition was 96.8% (active) in assay [1]; 98.7% (active) in assay [2]; 98.8% (active) in assay [3]; 91.9% (active) in assay [4]; 92.4% (active) in assay [5]; 97.9% (active) in assay [6].

With `CC1=C(C(=O)NNC(=O)C[N+](C)(C)C)CC(C(=O)NNC(=O)C[N+](C)(C)C)=C(C)N1`, the growth inhibition in assay [1] was -12.4%; in assay [2], -21.1%; in assay [3], -10.9%; in assay [4] it was -31.2%; in assay [5] it was -13.2%; in assay [6] it was -39.9%.

`N#Cc1cccc(Br)c1`: the growth inhibition in assay [1] is -11.9%; in assay [2] it was -15.8%; in assay [3] it was -1%; in assay [4] it was -11.4%; in assay [5] it was -14.9%; in assay [6], 13.1%.

With `c1ccc2c(c1)C[N+]1(CCCCCC1)C2`, the growth inhibition was 7% in assay [1]; 6.05% in assay [2]; 11% in assay [3]; -10.3% in assay [4]; 1.05% in assay [5]; 10.7% in assay [6].

Regarding `Cc1c(/C=N/N(C)C)oc2c1cc(O)c1ncccc12`, the growth inhibition in assay [1] is 2.95%; in assay [2] it was -4.4%; in assay [3], 20.4%; in assay [4] it was -1.9%; in assay [5], 4.65%; in assay [6] it was 2.35%.

Turning to `CCCC(=O)C(=O)CCC`, the growth inhibition in assay [1] is -5.25%; in assay [2] it was -17.4%; in assay [3], 2.3%; in assay [4] it was -26.1%; in assay [5], -0.15%; in assay [6] it was -3.45%.

As to `CC(C)NC(=O)CCC(=O)O`, the growth inhibition in assay [1] is -14.9%; in assay [2] it was 21.6%; in assay [3], -17.9%; in assay [4], -5.65%; in assay [5], 12.1%; in assay [6] it was 0.5%.

For the compound `CC(C)(c1ccc([N+](=O)[O-])cc1)[N+](=O)[O-]`, the growth inhibition in assay [1] was 11.1%; in assay [2] it was 10.3%; in assay [3], 1.6%; in assay [4], -7.4%; in assay [5], -11.8%; in assay [6] it was -4.55%.

As to `Cc1cc(Cl)cc(Cl)c1OCC(=O)Nc1ccc(Cl)cc1`, the growth inhibition in assay [1] is 6.45%; in assay [2], 2.45%; in assay [3], 8.5%; in assay [4], 4%; in assay [5] it was 21.9%; in assay [6], -7.7%.

Regarding `C[N+]1(CCC(=O)c2ccco2)CC2CCC(CC2)C1` (stereo unspecified), the growth inhibition is 3.9% in assay [1]; -18.1% in assay [2]; -37.1% in assay [3]; -24.9% in assay [4]; -68.7% in assay [5]; 0.45% in assay [6].

Turning to `NNC(=O)Cc1ccc2ccccc2c1`, the growth inhibition was 12.3% in assay [1]; -32.1% in assay [2]; 4.45% in assay [3]; -7.05% in assay [4]; 4.6% in assay [5]; 12% in assay [6].

On to `CC[N+](C)(CC)CCOc1nc2c(c(=O)n(C)c(=O)n2C)n1C`, for which the growth inhibition is -9.5% in assay [1]; -6.85% in assay [2]; -6.05% in assay [3]; 5.25% in assay [4]; -22.5% in assay [5]; -2.65% in assay [6].

On to `COC(=O)C1=C(NC(=O)Nc2ccc(OC)cc2)OC(C)(C)C1c1ccc(Cl)cc1` (stereo unspecified), for which the growth inhibition was 25.9% in assay [1]; 41.7% in assay [2]; 30.4% in assay [3]; 3.75% in assay [4]; 24.1% in assay [5]; 43.4% in assay [6].

Take `N#CC(C#N)=CN1CCCCC1`: the growth inhibition was -16.2% in assay [1]; -4.65% in assay [2]; -12.1% in assay [3]; 17.6% in assay [4]; -6.35% in assay [5]; -17.8% in assay [6].

`NC(CC1C(=O)Nc2ccccc21)C(=O)O` (stereo unspecified): the growth inhibition in assay [1] was -32.5%; in assay [2] it was -14.9%; in assay [3], -11.3%; in assay [4], -60.6%; in assay [5], -0.8%; in assay [6] it was -8.9%.

For `NC(=O)c1ccccc1C(=O)c1ccccc1`, the growth inhibition was -35% in assay [1]; 1.85% in assay [2]; -8.6% in assay [3]; -20.1% in assay [4]; -27.1% in assay [5]; -10.3% in assay [6].

In the case of `O=c1[nH]c(=O)n(C2CC(O)C(CO)O2)cc1NN=NCCc1ccccc1` (stereo unspecified), the growth inhibition in assay [1] is -24.3%; in assay [2], 0.75%; in assay [3], 5.05%; in assay [4], 4.85%; in assay [5], 1.9%; in assay [6], 10.8%.

Consider `C=CCc1oc(C)nc1CCCC`, for which the growth inhibition in assay [1] was 0.2%; in assay [2], -0.1%; in assay [3], 16.7%; in assay [4], 27.4%; in assay [5] it was 5.85%; in assay [6], 23.3%.

Regarding `CN(C)CCCOCCn1c2c(c3ccccc31)CCCC2`, the growth inhibition in assay [1] was 19.2%; in assay [2], -1.2%; in assay [3] it was 12.9%; in assay [4] it was -2.95%; in assay [5], 15.8%; in assay [6], -89.5%.
